Experiments:
Assay in all cases: log2 ratio of Biotin-Ahx-Ub-VS probe labelling (fragment/DMSO); higher = less target engagement (more negative = stronger competition), active = hit call of the paper (q ≤ 0.05, log2 ratio ≤ -1)
Conditions in all cases: compound concentration: 200 uM; treatment time: 3 h
[1] = biological target: T1, USP19 (UniProt O94966)
T1 sequence (whole entry): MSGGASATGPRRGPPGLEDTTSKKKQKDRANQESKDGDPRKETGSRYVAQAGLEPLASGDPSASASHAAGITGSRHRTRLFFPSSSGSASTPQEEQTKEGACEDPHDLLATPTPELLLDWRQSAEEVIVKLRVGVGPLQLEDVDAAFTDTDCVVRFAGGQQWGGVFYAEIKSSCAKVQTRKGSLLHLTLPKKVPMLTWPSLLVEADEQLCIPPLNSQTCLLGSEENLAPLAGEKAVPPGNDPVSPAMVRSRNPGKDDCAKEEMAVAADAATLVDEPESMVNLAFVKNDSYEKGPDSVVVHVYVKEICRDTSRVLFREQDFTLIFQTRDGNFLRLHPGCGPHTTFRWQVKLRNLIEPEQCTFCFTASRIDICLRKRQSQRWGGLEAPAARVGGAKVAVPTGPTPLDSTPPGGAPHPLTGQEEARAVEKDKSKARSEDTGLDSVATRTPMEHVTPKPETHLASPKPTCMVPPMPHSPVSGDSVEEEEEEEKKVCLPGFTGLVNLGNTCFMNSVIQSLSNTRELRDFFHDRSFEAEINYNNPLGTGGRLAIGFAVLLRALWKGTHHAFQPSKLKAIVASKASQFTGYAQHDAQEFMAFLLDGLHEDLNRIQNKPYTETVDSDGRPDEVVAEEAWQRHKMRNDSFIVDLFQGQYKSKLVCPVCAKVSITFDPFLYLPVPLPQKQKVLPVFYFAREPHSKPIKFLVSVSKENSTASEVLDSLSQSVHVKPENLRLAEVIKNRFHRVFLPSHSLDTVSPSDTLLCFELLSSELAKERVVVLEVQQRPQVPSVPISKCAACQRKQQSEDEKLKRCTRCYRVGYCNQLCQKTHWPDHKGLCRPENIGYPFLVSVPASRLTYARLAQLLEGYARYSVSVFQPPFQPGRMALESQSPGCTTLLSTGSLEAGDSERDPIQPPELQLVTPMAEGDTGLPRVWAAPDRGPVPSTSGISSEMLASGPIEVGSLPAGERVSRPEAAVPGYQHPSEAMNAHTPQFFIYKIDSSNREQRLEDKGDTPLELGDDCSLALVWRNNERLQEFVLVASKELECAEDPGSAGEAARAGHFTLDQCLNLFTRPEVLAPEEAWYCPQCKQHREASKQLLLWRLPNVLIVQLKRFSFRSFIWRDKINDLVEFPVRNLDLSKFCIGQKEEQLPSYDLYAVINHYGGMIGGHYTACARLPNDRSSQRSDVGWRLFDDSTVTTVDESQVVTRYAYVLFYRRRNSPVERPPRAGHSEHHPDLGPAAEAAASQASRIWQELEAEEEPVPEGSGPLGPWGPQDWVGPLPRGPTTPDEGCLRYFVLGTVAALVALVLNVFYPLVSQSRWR
Summary of the method: (§1)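 Triplicate samples of HEK293T lysate, 495 µg each, received fragment at 200 µM or vehicle for 3 h, followed by Biotin-Ahx-Ub-VS (0.5 µM final) for 1 h. After NeutrAvidin enrichment of labelled DUBs and LysC/trypsin digestion, peptides were run by diaPASEF LC-MS/MS. The values are average log2 fragment/vehicle ratios from global-median-normalised Spectronaut label-free quantities, tested by unpaired t-test on proteins having ≥2 unique peptides.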

[2] = biological target: T2, USP22 (UniProt Q9UPT9)
T2 sequence (whole entry): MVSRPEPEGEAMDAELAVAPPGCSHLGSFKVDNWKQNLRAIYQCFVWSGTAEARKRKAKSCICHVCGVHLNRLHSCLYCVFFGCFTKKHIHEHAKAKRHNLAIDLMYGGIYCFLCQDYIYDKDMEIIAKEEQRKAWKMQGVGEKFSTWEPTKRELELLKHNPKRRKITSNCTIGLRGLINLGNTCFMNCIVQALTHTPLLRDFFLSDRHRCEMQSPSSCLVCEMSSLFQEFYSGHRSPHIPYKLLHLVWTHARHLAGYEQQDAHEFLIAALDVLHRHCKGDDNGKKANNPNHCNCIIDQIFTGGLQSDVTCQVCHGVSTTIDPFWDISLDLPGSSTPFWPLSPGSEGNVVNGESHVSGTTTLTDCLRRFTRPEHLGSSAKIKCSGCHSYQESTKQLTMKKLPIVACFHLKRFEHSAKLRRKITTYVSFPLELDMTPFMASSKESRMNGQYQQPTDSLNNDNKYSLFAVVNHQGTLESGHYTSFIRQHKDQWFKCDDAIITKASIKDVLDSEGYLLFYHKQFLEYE
Summary of the method: as §1

[3] = biological target: USP24 (UniProt Q9UPU5)
Sequence of USP24 (Q9UPU5 whole entry): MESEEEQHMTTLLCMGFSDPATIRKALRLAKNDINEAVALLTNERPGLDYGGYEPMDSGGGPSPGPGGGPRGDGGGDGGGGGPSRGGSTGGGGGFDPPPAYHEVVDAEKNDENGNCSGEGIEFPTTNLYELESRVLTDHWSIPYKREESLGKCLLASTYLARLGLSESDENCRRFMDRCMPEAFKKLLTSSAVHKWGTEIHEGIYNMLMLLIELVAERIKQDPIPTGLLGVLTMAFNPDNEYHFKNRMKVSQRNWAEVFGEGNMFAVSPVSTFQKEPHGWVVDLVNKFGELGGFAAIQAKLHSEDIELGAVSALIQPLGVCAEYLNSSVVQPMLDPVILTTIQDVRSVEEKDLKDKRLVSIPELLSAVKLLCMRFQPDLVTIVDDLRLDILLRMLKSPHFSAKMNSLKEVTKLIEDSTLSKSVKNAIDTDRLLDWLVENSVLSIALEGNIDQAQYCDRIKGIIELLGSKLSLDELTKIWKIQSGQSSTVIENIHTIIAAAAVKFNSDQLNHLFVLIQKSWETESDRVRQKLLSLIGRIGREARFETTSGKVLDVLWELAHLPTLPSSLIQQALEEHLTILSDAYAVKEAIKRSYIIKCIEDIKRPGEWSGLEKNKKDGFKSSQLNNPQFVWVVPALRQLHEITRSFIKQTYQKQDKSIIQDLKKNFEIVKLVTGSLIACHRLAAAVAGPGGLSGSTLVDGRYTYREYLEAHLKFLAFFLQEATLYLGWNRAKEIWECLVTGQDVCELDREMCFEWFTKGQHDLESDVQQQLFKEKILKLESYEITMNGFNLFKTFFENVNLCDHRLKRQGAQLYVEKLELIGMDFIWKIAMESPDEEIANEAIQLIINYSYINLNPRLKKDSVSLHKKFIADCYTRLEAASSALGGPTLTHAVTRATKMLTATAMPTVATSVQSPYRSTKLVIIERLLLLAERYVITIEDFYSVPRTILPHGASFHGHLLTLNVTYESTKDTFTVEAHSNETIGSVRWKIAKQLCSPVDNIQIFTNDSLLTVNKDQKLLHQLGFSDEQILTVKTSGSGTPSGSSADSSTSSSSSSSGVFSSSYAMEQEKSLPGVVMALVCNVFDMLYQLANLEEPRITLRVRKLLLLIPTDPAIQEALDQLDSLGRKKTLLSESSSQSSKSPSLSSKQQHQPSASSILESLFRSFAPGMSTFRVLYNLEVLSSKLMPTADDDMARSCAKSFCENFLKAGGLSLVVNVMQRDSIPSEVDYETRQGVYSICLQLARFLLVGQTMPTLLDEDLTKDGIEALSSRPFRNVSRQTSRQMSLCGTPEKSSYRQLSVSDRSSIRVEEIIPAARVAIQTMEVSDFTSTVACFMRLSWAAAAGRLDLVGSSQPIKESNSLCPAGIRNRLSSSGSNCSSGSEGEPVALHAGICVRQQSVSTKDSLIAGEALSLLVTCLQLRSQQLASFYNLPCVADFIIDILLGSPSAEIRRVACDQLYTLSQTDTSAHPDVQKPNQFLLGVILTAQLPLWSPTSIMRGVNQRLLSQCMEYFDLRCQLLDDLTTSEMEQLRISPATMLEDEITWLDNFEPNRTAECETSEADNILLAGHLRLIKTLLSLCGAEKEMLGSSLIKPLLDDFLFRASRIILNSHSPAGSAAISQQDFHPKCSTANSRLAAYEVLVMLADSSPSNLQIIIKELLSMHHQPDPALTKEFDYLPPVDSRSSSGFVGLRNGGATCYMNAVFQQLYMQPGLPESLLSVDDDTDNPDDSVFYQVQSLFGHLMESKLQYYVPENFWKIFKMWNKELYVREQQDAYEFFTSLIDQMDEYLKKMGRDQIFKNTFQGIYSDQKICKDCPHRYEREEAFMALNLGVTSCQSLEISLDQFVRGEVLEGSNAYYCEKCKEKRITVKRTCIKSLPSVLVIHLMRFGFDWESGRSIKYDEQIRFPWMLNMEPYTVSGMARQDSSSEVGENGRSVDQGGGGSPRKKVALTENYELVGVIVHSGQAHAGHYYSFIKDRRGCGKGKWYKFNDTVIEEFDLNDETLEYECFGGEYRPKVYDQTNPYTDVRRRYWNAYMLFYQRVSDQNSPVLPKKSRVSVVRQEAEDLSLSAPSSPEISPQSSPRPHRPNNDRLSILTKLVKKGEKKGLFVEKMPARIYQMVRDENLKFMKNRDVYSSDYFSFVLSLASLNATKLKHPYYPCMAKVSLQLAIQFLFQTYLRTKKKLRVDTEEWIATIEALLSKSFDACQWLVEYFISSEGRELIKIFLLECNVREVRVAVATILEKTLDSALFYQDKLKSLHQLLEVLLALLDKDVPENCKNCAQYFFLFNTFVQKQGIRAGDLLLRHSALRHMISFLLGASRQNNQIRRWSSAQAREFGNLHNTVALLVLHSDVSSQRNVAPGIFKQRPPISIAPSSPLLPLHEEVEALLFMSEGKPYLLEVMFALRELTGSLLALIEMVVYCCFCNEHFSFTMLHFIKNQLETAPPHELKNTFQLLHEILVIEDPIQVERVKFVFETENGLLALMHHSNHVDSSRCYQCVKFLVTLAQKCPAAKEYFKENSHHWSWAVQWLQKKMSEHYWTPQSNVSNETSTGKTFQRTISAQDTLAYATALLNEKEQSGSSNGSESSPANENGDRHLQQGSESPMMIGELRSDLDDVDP
Summary of the method: as §1

[4] = biological target: T3, USP25 (UniProt Q9UHP3)
T3 sequence (whole entry): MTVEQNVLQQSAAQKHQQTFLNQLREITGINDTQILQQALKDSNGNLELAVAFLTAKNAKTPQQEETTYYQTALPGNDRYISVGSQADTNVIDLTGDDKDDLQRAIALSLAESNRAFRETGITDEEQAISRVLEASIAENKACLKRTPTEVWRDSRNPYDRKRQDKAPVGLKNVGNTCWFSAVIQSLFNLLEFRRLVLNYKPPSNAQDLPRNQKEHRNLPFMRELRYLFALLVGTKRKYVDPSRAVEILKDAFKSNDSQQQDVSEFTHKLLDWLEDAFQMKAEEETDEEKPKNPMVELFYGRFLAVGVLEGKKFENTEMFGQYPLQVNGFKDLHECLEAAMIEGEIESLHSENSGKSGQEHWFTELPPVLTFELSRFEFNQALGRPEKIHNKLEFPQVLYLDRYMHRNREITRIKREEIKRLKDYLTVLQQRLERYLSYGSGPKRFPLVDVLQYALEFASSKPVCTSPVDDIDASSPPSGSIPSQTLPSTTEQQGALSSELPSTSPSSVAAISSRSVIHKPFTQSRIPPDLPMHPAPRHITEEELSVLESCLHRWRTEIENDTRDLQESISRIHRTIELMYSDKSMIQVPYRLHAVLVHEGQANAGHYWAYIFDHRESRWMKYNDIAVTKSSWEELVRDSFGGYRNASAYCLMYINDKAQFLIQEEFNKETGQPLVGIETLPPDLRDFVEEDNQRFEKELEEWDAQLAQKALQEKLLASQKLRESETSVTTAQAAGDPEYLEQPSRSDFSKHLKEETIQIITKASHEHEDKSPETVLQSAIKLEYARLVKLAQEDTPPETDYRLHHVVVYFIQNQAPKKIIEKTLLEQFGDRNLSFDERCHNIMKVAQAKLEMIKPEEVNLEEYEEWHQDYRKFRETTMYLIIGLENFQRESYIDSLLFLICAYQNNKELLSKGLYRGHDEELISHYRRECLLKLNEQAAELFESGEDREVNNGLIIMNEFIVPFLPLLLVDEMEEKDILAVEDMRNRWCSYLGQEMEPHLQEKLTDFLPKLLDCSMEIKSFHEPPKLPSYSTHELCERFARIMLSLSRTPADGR
Summary of the method: as §1

[5] = biological target: T4, USP28 (UniProt Q96RU2)
T4 sequence (whole entry): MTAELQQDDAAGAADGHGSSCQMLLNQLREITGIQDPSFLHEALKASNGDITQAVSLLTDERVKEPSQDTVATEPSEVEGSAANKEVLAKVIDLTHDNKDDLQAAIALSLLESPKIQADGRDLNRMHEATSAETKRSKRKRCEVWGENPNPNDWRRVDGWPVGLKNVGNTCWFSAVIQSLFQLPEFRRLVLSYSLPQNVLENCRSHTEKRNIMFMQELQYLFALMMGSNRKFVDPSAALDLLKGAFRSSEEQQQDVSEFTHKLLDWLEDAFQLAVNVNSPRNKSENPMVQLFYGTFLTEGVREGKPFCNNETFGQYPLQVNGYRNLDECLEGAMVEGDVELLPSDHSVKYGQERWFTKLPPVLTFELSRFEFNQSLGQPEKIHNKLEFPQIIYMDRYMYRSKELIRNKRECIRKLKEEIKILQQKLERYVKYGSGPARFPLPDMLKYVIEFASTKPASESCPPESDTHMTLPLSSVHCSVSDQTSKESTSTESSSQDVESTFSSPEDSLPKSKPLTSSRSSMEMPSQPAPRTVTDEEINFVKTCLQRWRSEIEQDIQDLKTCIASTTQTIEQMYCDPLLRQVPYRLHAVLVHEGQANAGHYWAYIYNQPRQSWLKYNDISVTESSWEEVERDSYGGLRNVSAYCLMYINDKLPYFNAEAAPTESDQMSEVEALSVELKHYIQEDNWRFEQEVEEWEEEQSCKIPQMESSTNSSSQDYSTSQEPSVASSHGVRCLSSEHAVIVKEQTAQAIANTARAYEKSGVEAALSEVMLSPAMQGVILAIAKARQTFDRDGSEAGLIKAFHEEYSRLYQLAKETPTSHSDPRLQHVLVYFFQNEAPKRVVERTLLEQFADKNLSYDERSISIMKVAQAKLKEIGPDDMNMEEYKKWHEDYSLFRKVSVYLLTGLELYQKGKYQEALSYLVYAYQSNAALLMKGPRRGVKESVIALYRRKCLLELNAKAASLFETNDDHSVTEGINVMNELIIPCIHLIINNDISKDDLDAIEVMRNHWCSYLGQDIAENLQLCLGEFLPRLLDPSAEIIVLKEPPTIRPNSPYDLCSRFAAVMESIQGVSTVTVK
Summary of the method: as §1

Measured: log2 ratio of Biotin-Ahx-Ub-VS probe labelling

NC(=O)C1CCCCN1C(=O)CCl (stereo not given)
inactive: [1] -0.231 | [2] 0.159 | [3] -0.241 | [4] -0.267 | [5] -0.652
